In PubChem BioAssay (NCATS):
Inconclusive results are not listed. Unmarked numbers belong to inactive results. The call rests on the fitted dose curve; in most records, active means well fitted curve in the direction sought with a large enough effect; inconclusive means small, poorly fitted or top-dose-only effect, or another doubt; inactive means no such curve, though single readings can be large; an effect the other way counts as inactive or inconclusive. *1 amine or outer side, *2 acyl side, *3 side chain or, on linkers, in order; H or OH if unused. Where a SMILES comes first, the peptide text is derived from it. Bridges are numbered along the chain shown (N, C = ends). [ ]: non-standard residue; d: D form. The star is where a group is joined. X5 = NC1=N[C@@H]([C@H](N[*:1])C(=O)[*:2])C[C@H](O)N1; ΔAla(Z-3-ureido) = NC(=O)N/C=C(\N)C(=O)O; β3hOrn = NCCC[C@H](N)CC(=O)*; Dap = NC[C@H](N)C(=O)O

Experiment: qHTS assay to identify small molecule inhibitors of chordoma cells - UCH-1 (AID 1259355); further: nearly all actives have a fitted effect of over 55% in size
Conditions: UCH-1 chordoma viability, CellTiter-Glo, 48 h, combination, with auranofin plus four topoisomerase inhibitors; series mostly up to 46.1 µM; activity, negative = inhibition: at the top concentration
Procedure, shortened: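 Seed 800 cells per well; incubate overnight at 37 C, 5% CO2. Add test compounds (15 concentrations), then the auranofin–topoisomerase-agent combination. Incubate 48hr, add CellTiter-Glo, wait 30min, read luminescence.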
On the % scale 0 is the no-effect control and ±100 the full control effect.

SMILES | activity, negative = inhibition
NC(=O)[C@@H]1CCCN1C(=O)[C@H](Cc1cnc[nH]1)NC(=O)[C@@H]1CCC(=O)N1 | -7.46%
CCCCCCCCCCCC(=O)OCC(O)CO (stereo unspecified) | -14%
C[C@]12CC[C@@H]3c4ccc(O)cc4CC[C@H]3[C@@H]1CC[C@@H]2OP(=O)(O)O | -22.9%
c1ccc2c(c1)OCC(CN1CCCCC1)O2 (stereo unspecified) | -23%
CCC(Cc1c(I)cc(I)c(O)c1I)C(=O)O (stereo unspecified) | -7.79%
OC[C@@H](O)C(O)[C@H](O)CO | -4.51%
OC[C@H]1OC([S-])[C@H](O)[C@@H](O)[C@@H]1O.[Au+] (stereo partly specified) | -31.3%
C[C@@](Cc1ccc(O)c(O)c1)(NN)C(=O)O | 20.2%
C=CC1=C(C(=O)O)N2C(=O)[C@@H](NC(=O)/C(=N\O)c3csc(N)n3)[C@H]2SC1 (stereo in doubt) | -35.3%
CC(O)[C@@H]1NC(=O)[C@H](Cc2ccccc2)NC(=O)[C@H](C(C)O)NC(=O)[C@H](CCCCN)NC(=O)[C@H](Cc2c[nH]c3ccccc23)NC(=O)[C@H](Cc2ccccc2)NC(=O)[C@H](Cc2ccccc2)NC(=O)[C@H](CC(N)=O)NC(=O)[C@H](CCCCN)NC(=O)[C@@H](NC(=O)CNC(=O)[C@H](C)N)CSSC[C@@H](C(=O)O)NC(=O)[C@H](CO)NC1=O (stereo partly specified) | -17.9%
O=C(O)[C@@H]1C[C@H](CP(=O)(O)O)CCN1 | 0.187%
C[S+](C)CCC(N)C(=O)O (stereo unspecified) | -4.59%
CC(=O)[C@@]1(O)CC[C@H]2[C@@H]3C=C(Cl)C4=CC(=O)[C@@H]5C[C@@H]5[C@]4(C)[C@H]3CC[C@@]21C | -5.27%
C[C@H](N)C(=O)N[C@@H](C)P(=O)(O)O | -3.15%
CCCC1C(=O)N2C(N(C)C)=Nc3ccc(C)cc3N2C1=O (stereo unspecified) | -12% [at 20.6 µM]
CCN(CC)CCOc1ccccc1OC | -16%
CC(C)[C@H](N)C(=O)OCC(CO)OCn1cnc2c(=O)[nH]c(N)nc21 (stereo partly specified) | -10.5%
O=C1C2CC3CC1CC(O)(C3)C2 | -10.5%
NCCC[C@H](N)CC(=O)N[C@H]1CNC(=O)[C@H]([C@H]2C[C@H](O)NC(N)=N2)NC(=O)/C(=C/NC(N)=O)NC(=O)[C@H](CO)NC(=O)[C@H](CO)NC1=O (β3hOrn-[Dap]SS[ΔAla(Z-3-ureido)][X5]; lactam 1-C) | 30.5%

SMILES | activity, negative = inhibition
CCCCCc1ccc(C)cc1O | 4.7%
Cn1cc(NC(=O)c2cc(NC(=O)c3cc(NC=O)cn3C)cn2C)cc1C(=O)NCCC(=N)N | -8.98%
Cc1cccc(Nc2ncccc2C(=O)O)c1C | -26.5%
CC1CCCC(C)N1NC(=O)c1ccc(Cl)c(S(N)(=O)=O)c1 (stereo unspecified) | -9.84% [at 20.6 µM]
FC(F)(F)COCC(F)(F)F | -9.49%
CCCCCCCCCCCCCCCCCCCCCC(=O)Nc1ccn([C@@H]2O[C@H](CO)[C@@H](O)[C@@H]2O)c(=O)n1 | -6.29%
CCC[C@@H]1C[C@@H](C(=O)N[C@@H]([C@H]2O[C@H](SC)[C@H](O)[C@@H](O)[C@H]2O)[C@H](C)Cl)N(C)C1 | 16.9%
CC(C)c1ncc([N+](=O)[O-])n1C | -2.88%
CC1=C(/C=C/C(C)=C/C=C/C(C)=C/C(=O)Oc2c(C)c(C)c3c(c2C)CC[C@@](C)(CCC[C@H](C)CCC[C@H](C)CCCC(C)C)O3)C(C)(C)CCC1 | -10%
CC(C)OC(=O)Nc1ccc2nc(-c3cscn3)[nH]c2c1 | -17.6%
CN1C(=O)OC(C)(C)C1=O | -8.23% [at 20.6 µM]
CC(=O)[O][Al][O]C(C)=O | -24.7%
C=N[C@@H](C(=O)N[C@@H]1C(=O)N2[C@@H]1SC(C)(C)[C@@H]2C(=O)O)c1ccccc1 | -2.1%
CC/C=C\C/C=C\C/C=C\C/C=C\C/C=C\CCCC(=O)O | -8.55%
O=C(/C=C/c1cccc(F)c1)NC1CC1 | -13.2%
CC(/C=C/C=C(\C)C(=O)O[C@@H]1O[C@H](CO[C@@H]2O[C@H](CO)[C@@H](O)[C@H](O)[C@H]2O)[C@@H](O)[C@H](O)[C@H]1O)=C\C=C\C=C(C)\C=C\C=C(/C)C(=O)O[C@@H]1O[C@H](CO[C@@H]2O[C@H](CO)[C@@H](O)[C@H](O)[C@H]2O)[C@@H](O)[C@H](O)[C@H]1O | -20%
COC1[C@@H](O[C@@H]2O[C@H](C)[C@@H](O[C@H]3C[C@@](C)(O)[C@H](OC(=O)CC(C)C)[C@H](C)O3)[C@H](N(C)C)[C@H]2O)[C@@H](CC=O)C[C@@H](C)[C@@H](O)/C=C/C=C/C[C@@H](C)OC(=O)C[C@H]1OC(C)=O (stereo partly specified) | -37.3% [at 20.6 µM]
CC(C)(CO)[C@@H](O)C(=O)NCCCC(=O)O | -9.58%
O=C1N=C2SCCN2C(=O)C1Cc1ccc(Cl)cc1 (stereo unspecified) | -8.79%

Experiment: qHTS assay to identify small molecule inhibitors of chordoma cells - UCH-2 (AID 1259356)
Conditions: UCH-2 chordoma viability, CellTiter-Glo ATP luminescence, 48 h; series mostly up to 46.1 µM; activity change, negative = inhibition: at the top concentration

SMILES | activity change, negative = inhibition
NC(=O)[C@@H]1CCCN1C(=O)[C@H](Cc1cnc[nH]1)NC(=O)[C@@H]1CCC(=O)N1 | 5.86%
CCCCCCCCCCCC(=O)OCC(O)CO (stereo unspecified) | -2.8%
C[C@]12CC[C@@H]3c4ccc(O)cc4CC[C@H]3[C@@H]1CC[C@@H]2OP(=O)(O)O | 4.43%
c1ccc2c(c1)OCC(CN1CCCCC1)O2 (stereo unspecified) | 12%
CCC(Cc1c(I)cc(I)c(O)c1I)C(=O)O (stereo unspecified) | 7.67%
OC[C@@H](O)C(O)[C@H](O)CO | 1.34%
OC[C@H]1OC([S-])[C@H](O)[C@@H](O)[C@@H]1O.[Au+] (stereo partly specified) | 9.24%
C[C@@](Cc1ccc(O)c(O)c1)(NN)C(=O)O | -1.28%
C=CC1=C(C(=O)O)N2C(=O)[C@@H](NC(=O)/C(=N\O)c3csc(N)n3)[C@H]2SC1 (stereo in doubt) | -0.459%
CC(O)[C@@H]1NC(=O)[C@H](Cc2ccccc2)NC(=O)[C@H](C(C)O)NC(=O)[C@H](CCCCN)NC(=O)[C@H](Cc2c[nH]c3ccccc23)NC(=O)[C@H](Cc2ccccc2)NC(=O)[C@H](Cc2ccccc2)NC(=O)[C@H](CC(N)=O)NC(=O)[C@H](CCCCN)NC(=O)[C@@H](NC(=O)CNC(=O)[C@H](C)N)CSSC[C@@H](C(=O)O)NC(=O)[C@H](CO)NC1=O (stereo partly specified) | 13.8%
O=C(O)[C@@H]1C[C@H](CP(=O)(O)O)CCN1 | 10.1%
C[S+](C)CCC(N)C(=O)O (stereo unspecified) | 3.67%
CC(=O)[C@@]1(O)CC[C@H]2[C@@H]3C=C(Cl)C4=CC(=O)[C@@H]5C[C@@H]5[C@]4(C)[C@H]3CC[C@@]21C | 6.35%
C[C@H](N)C(=O)N[C@@H](C)P(=O)(O)O | 2.6%
CCCC1C(=O)N2C(N(C)C)=Nc3ccc(C)cc3N2C1=O (stereo unspecified) | 13.9% [at 20.6 µM]
CCN(CC)CCOc1ccccc1OC | -1.47%
CC(C)[C@H](N)C(=O)OCC(CO)OCn1cnc2c(=O)[nH]c(N)nc21 (stereo partly specified) | 3.49%
O=C1C2CC3CC1CC(O)(C3)C2 | 3.76%
NCCC[C@H](N)CC(=O)N[C@H]1CNC(=O)[C@H]([C@H]2C[C@H](O)NC(N)=N2)NC(=O)/C(=C/NC(N)=O)NC(=O)[C@H](CO)NC(=O)[C@H](CO)NC1=O (β3hOrn-[Dap]SS[ΔAla(Z-3-ureido)][X5]; lactam 1-C) | 9.48%

SMILES | activity change, negative = inhibition
CCCCCc1ccc(C)cc1O | -20%
Cn1cc(NC(=O)c2cc(NC(=O)c3cc(NC=O)cn3C)cn2C)cc1C(=O)NCCC(=N)N | -0.787%
Cc1cccc(Nc2ncccc2C(=O)O)c1C | 5.94%
CC1CCCC(C)N1NC(=O)c1ccc(Cl)c(S(N)(=O)=O)c1 (stereo unspecified) | 2.57% [at 20.6 µM]
FC(F)(F)COCC(F)(F)F | 7.63%
CCCCCCCCCCCCCCCCCCCCCC(=O)Nc1ccn([C@@H]2O[C@H](CO)[C@@H](O)[C@@H]2O)c(=O)n1 | -6.04%
CCC[C@@H]1C[C@@H](C(=O)N[C@@H]([C@H]2O[C@H](SC)[C@H](O)[C@@H](O)[C@H]2O)[C@H](C)Cl)N(C)C1 | -13.4%
CC(C)c1ncc([N+](=O)[O-])n1C | 4.01%
CC1=C(/C=C/C(C)=C/C=C/C(C)=C/C(=O)Oc2c(C)c(C)c3c(c2C)CC[C@@](C)(CCC[C@H](C)CCC[C@H](C)CCCC(C)C)O3)C(C)(C)CCC1 | -18.1%
CC(C)OC(=O)Nc1ccc2nc(-c3cscn3)[nH]c2c1 | -26.5%
CN1C(=O)OC(C)(C)C1=O | 16.5% [at 20.6 µM]
CC(=O)[O][Al][O]C(C)=O | 0%
C=N[C@@H](C(=O)N[C@@H]1C(=O)N2[C@@H]1SC(C)(C)[C@@H]2C(=O)O)c1ccccc1 | 5.2%
CC/C=C\C/C=C\C/C=C\C/C=C\C/C=C\CCCC(=O)O | -17.6%
O=C(/C=C/c1cccc(F)c1)NC1CC1 | -12.3%
CC(/C=C/C=C(\C)C(=O)O[C@@H]1O[C@H](CO[C@@H]2O[C@H](CO)[C@@H](O)[C@H](O)[C@H]2O)[C@@H](O)[C@H](O)[C@H]1O)=C\C=C\C=C(C)\C=C\C=C(/C)C(=O)O[C@@H]1O[C@H](CO[C@@H]2O[C@H](CO)[C@@H](O)[C@H](O)[C@H]2O)[C@@H](O)[C@H](O)[C@H]1O | -0.229%
COC1[C@@H](O[C@@H]2O[C@H](C)[C@@H](O[C@H]3C[C@@](C)(O)[C@H](OC(=O)CC(C)C)[C@H](C)O3)[C@H](N(C)C)[C@H]2O)[C@@H](CC=O)C[C@@H](C)[C@@H](O)/C=C/C=C/C[C@@H](C)OC(=O)C[C@H]1OC(C)=O (stereo partly specified) | -3.62% [at 20.6 µM]
CC(C)(CO)[C@@H](O)C(=O)NCCCC(=O)O | 7.8%
O=C1N=C2SCCN2C(=O)C1Cc1ccc(Cl)cc1 (stereo unspecified) | 4.51%
